# Screening results as filed in PubChem.
# An excerpt weighted towards active compounds, which were near 2.1% of everything screened.
# PrPC TRFRET – reduces human prion protein on the cell surface | 370,000 compounds, 0.43% hits | inhibition, % at 13.8 µM | cell surface PrPC, TR-FRET read-out | AID 720596 | P04156; in the data active means inhibition above about 24%; further: 0% = median of the test wells and 100% = reference compound wells
# PrP UTR inh – inhibition of PrP 5' UTR reporter expression; inhibition, % (no concentration beside the values); cell-based PrP 5' UTR mRNA reporter, plate reader; 340,000 compounds, 0.35% hits; in the data active means inhibition above about 52%; further: 0 = median of the neutral control wells
# MazEF act – increases E. coli MazEF RNase cleavage of RNA; FAM/BHQ RNA-DNA oligo cleavage fluorescence, 5 h; P0AE70; 350,000 compounds, 0.32% hits; AID 504720; activation, % at 20 µM; in the data active means activation above about 50%
# Target sequence (P0AE70 whole entry, looked up): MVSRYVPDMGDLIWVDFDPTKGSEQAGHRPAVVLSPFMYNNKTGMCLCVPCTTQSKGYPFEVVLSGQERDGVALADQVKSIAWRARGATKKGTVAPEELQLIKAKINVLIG
# PfHsp40 yeast – compounds rescuing yeast from Plasmodium falciparum HSP40 toxicity; S. cerevisiae expressing PfHsp40, growth rescue, ATP luminescence; growth rescue, % at 12.5 µM; 340,000 compounds, 0.68% hits; AID 504582; in the data active means growth rescue above about 28%, passing the limit was not always enough; inconclusive means no clear call, values can overlap the other calls;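 further: yeast W303a lacking pdr1 and pdr3 grown in galactose medium; growth measured after three days at 30 °C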
# DUSP3 inh – DUSP3 (human) phosphatase inhibition | P51452 | recombinant VHR phosphatase, pNPP absorbance | inhibition, % at 13.3 µM | 290,000 compounds, 0.52% hits; in the data active means inhibition above about 50%
# Target sequence (P51452 whole entry, looked up): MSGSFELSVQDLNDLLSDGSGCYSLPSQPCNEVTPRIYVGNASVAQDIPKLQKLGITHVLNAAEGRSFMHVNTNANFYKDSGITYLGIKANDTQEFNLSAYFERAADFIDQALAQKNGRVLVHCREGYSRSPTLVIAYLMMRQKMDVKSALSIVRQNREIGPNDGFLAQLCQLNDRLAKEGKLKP
# BJeLR lethal – BJeLR cell viability loss | 300,000 compounds, 0.17% hits | BJeLR (HRASV12) viability, CellTiter-Glo ATP luminescence, 48 h | inhibition, % (no concentration beside the values); in the data active means inhibition above about 50%; inconclusive means no clear call, values can overlap the other calls
# Numbers without * were called inactive; ? = inconclusive; · = not tested or not shown; + = active, no number.
SMILES,PrPC TRFRET,PrP UTR inh,MazEF act,PfHsp40 yeast,DUSP3 inh,BJeLR lethal
Cc1cc(C)nc(NC(=O)CSc2nc3ccccc3s2)n1,2,-62,8,0,-4,1
COC(=O)C1=C(C)N(C)C(=NCc2ccc(OC)cc2)NC1c1ccc(C(F)(F)F)cc1 (stereo not drawn),-12,·,·,·,·,·
COc1cc(/C=C(\C#N)C(N)=O)ccc1OS(=O)(=O)c1ccc(C)cc1,-2,-8,5,2,-2,7
COc1ccc(-c2cc3c(=O)n(CC(=O)NC4CCN(Cc5ccccc5)CC4)ncn3n2)cc1,-8,-47,-18,83*,13,0
O=C(NCc1ccccc1Br)c1cccs1,4,·,·,·,·,·
O=C(NCc1cccnc1)c1csc([C@@H]2C[C@H](O)[C@@H](CO)O2)n1,-9,·,·,·,·,·
COC(=O)CSc1nc2cc(C)cc(C)c2cc1C#N,-2,-62,131*,-2,29,-6
CC(=O)NC1CCC(OC(=O)Nc2ccccc2)CC1 (stereo not drawn),3,-25,13,0,·,·
CCCN=C1N/C(=C\c2ccco2)C(=O)N1c1ccccc1,-1,-77,52*,0,10,-3
O=S1(=O)CC(N2CCCC2)CN1Cc1cn(Cc2ccccc2)nn1 (stereo not drawn),4,·,·,·,·,·
Oc1ccc(Oc2ccccc2F)c2cccnc12,3,·,·,·,·,·
OC(Cn1cncn1)(Cn1cncn1)c1ccc(F)cc1F,-2,-2,-6,179*,·,-3
O=C(CN1C(=O)COc2ccccc21)N1CCCC1,-12,-29,-8,0,56*,2
CNc1cnc(-c2ccc(C(=O)N3CCOCC3)cc2)cn1,-1,·,·,·,·,·
COc1ccc(-c2ccc(-c3noc(-c4ccccc4OC)n3)c(OC)n2)cc1,-3,-21,61*,0,6,14
COc1ccc(NC(=S)N(CCc2c(C)[nH]c3ccc(C)cc23)Cc2ccco2)cc1,-6,-15,1,0,4,2
COc1cccc(CNC(=O)C2CCC(CNS(=O)(=O)c3cccc4cccnc34)CC2)c1 (stereo not drawn),-9,-31,1,0,56*,-4
CCN(CC)c1ccc(N)cc1,·,3,99*,-1,·,·
C=CCN=C1NC(CCc2ccccc2)C(C(=O)OC)=C(C)N1Cc1ccccc1C(F)(F)F (stereo not drawn),3,·,·,·,·,·
COC(=O)c1ccc(Cn2ccc3ccc(-c4ccc5ccn(C(=O)c6cccc(OC)c6)c5c4)cc32)cc1,4,·,·,·,·,·
CCCCCN=Cc1c(C)[nH]n(-c2nc3ccccc3s2)c1=O,6,27,0,1,25,53*
CCSc1nnc(N2C(=O)C(O)=C(C(=O)c3ccco3)C2c2cccc(OC)c2)s1 (stereo not drawn),1,-36,65*,-1,4,-8
O=C(CSc1ccc(-c2cccc([N+](=O)[O-])c2)nn1)NCc1ccccc1,-8,-17,-2,2,15,-3
COc1ccc(N=c2oc3cc(O)ccc3cc2C(=O)NCC2CCCO2)c(OC)c1 (stereo not drawn),7,-4,85*,0,4,0
Cc1cc(C)cc(N(CC(=O)N2CCc3ccccc32)S(=O)(=O)c2c(C)noc2C)c1,1,-5,14,0,12,1
CC(=O)c1c[nH]c(C(=O)NCc2cccc(C(F)(F)F)c2)c1,4,-15,-2,-1,53*,-4
COc1cc2cc(C(=O)N(C)C3CCS(=O)(=O)C3)[nH]c2cc1OC (stereo not drawn),-1,0,-20,-1,6,3
O=C(Nc1cccc(C(F)(F)F)c1)O[C@@H]1CC[C@@]23CCCN2C(=O)CCC[C@H]3C1,-1,·,·,·,·,·
CCCOc1nc(SCCC)nc2c1cnn2-c1ccccc1,2,-26,-8,-1,53*,-1
CC(C)CCNC(=O)c1onc(CSc2ccc(F)c(F)c2)c1C(=O)NCCC(C)C,4,-13,-8,37*,22,1
